The whole screen tested about 320,000 compounds, of which about 2,100 (0.66%) were called active. About 53% were inconclusive and are not listed. Calls follow the shape of the dose curve; as a rule, active = well fitted inhibition curve with a large enough effect in the signal ratio, with a control signal flat (not every such curve was filed as active); inconclusive = small, poorly fitted or top-dose-only effect, or effect the other way, or a change in a side signal; inactive = flat fitted curve, though single readings scatter; the % refers to the signal ratio. This excerpt belongs to a sample that is enriched for actives.
Potency is read from the fitted curve at half-maximal effect.

This experiment in a line: qHTS Assay for Lipid Storage Modulators in Drosophila S3 Cells.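 As to cell number change: cells counted by Cell Tracker Red CMTPX staining in the red channel.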 As to lipid storage change, negative = inhibition: % is scaled to controls: 0 for no effect and ±100 for the full control effect. The conditions noted are these: BODIPY lipid droplet fluorescence, 18-24 h, cells fed with added oleic acid; cell number change: measured here: cell count max response; series mostly up to 46.1 µM. In short, it runs like this: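 Laser-scanning cytometry quantifies lipid droplet accumulation (500–530 nm total intensity; droplet/cell object ratio) in oleic acid-fed (400 uM added) Drosophila S3 cells treated with a concentration series. 20 uM Triacsin C defined 100% inhibition.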
Take `C/C(=N\NC(=O)c1ccc(F)cc1)c1cccc(NC(=O)c2cccc(F)c2)c1`: the Potency entry is “inactive” and the cell number change was 11.9%.

On to `COc1ccc(CSc2nnc(CNS(C)(=O)=O)o2)cc1`, for which the Potency result is “inactive” and the cell number change was 8.09%.

Regarding `NS(=O)(=O)c1ccc(CCNC(=O)c2ccc3c(c2)OCO3)cc1`, the Potency was 23.1 µM (active) and the cell number change was 21.4%.

In the case of `CC(=O)Nc1ccc(S(=O)(=O)Nc2nccc(C)n2)cc1`, the Potency result is “inactive” and the cell number change was 1.57%.

`CCCn1c(-c2cc(OC)c(OC)c(OC)c2)nc2c1c(=O)[nH]c(=O)n2Cc1ccccc1`: the Potency was 0.651 µM (active).

In the case of `Cc1c(NC(=O)C(C)N2CC(C)OC(C)C2)c(=O)n(-c2ccccc2)n1C` (stereo not drawn), the Potency is 7.31 µM (active) and the cell number change was 11.9%.

As for `COc1ccc(NC(=O)NCCCCc2ccccc2)cc1`, the Potency result is “inactive” and the cell number change is -11.6%.

Regarding `CSc1ccc(S(=O)(=O)Nc2c(C)cccc2C)cc1`, the Potency entry was “inactive” and the cell number change was 1.28%.

On to `N#Cc1nc(COc2ccc(Br)cc2)oc1N1CCCCCC1`, for which the cell number change worked out at 7.38% and the lipid storage change, negative = inhibition is 17.2% [at 9.22 µM] (inactive).

As to `Nc1cccc(C#Cc2ccc3c(=O)c4ccccc4oc3c2)c1`, the Potency result is “inactive” and the cell number change is -4.2%.

`CCc1cccc(NC(=O)CCCn2nc(CC)n3c(cc4occc43)c2=O)c1`: the Potency is 20.6 µM (active) and the cell number change was -27.3%.

For the compound `CC(C)(C)OC(=O)NCCCC[C@H](NC(=O)c1[nH]cnc1C(=O)Nc1ccc(CNC(=O)OC(C)(C)C)cc1)C(=O)OC(C)(C)C`, the Potency result was “inactive”.

Consider `O=C(Nc1c2c(nn1-c1ccccc1)CS(=O)C2)c1ccc2c(c1)OCO2` (stereo not drawn), for which the Potency result was “inactive” and the cell number change is 12.2%.

For `COc1ccc(NC(=O)/C=C/c2ccc(Br)o2)cn1`, the Potency result was “inactive” and the cell number change was determined as 2.5%.

Consider `CC(C#N)Sc1nnc(-c2ccccc2F)n1C1CC1` (stereo not drawn), for which the Potency result is “inactive” and the cell number change worked out at 7.26%.

For the compound `CCN(CC)CCCNC(=O)c1cn(CC)c2cc(N3CCN(C(=O)c4ccco4)CC3)c(F)cc2c1=O`, the Potency entry was “inactive” and the cell number change came out at 3.82%.

Regarding `COC(=O)c1ccc(Cc2ccc(C(=O)OC)o2)o1`, the Potency entry is “inactive” and the cell number change was 11%.

Regarding `CN1CCCN(C(=O)c2ccccc2Cl)CC1`, the Potency result is “inactive” and the cell number change is -6.61%.

Take `CCC(=O)Nc1ccccc1C(=O)N1CCCC1`: the Potency entry was “inactive” and the cell number change is 13.5%.

Regarding `CC(C)=C1C2CCC1C1C(=O)N(c3nc(-c4ccc(F)cc4)c(C)s3)C(=O)C21` (stereo not drawn), the Potency entry was “inactive” and the cell number change was -3.6%.

Consider `C=CCOc1ccccc1CNc1ccc2c(c1)OCCO2`, for which the Potency entry was “inactive” and the cell number change came out at -4.69%.

For the compound `CCS(=O)(=O)N1CCCC(C(=O)NCCc2ccccc2)C1` (stereo not drawn), the Potency was 25.9 µM (active) and the cell number change was -14.3%.

As to `COc1cccc(CNC(=O)COc2cc3c(c4oc(=O)cc(C)c24)CCC(C)(C)O3)c1`, the Potency was 1.3 µM (active) and the cell number change was -18.8%.

Turning to `O=C(O)c1ccc(NC(=O)C2CC=CCC2C(=O)O)cc1` (stereo not drawn), the Potency was 0.184 µM (active) and the cell number change was 3.62%.

As for `CCOc1ccc(/C=N/NC2=NCCCCC2)cc1`, the Potency result was “inactive” and the cell number change amounted to 8.72%.

Regarding `COc1ccc(/C=C(\C#N)c2nc3ccc(C)cc3[nH]2)cc1Oc1ccc(C(F)(F)F)cc1[N+](=O)[O-]`, the Potency was 8.2 µM (active).

`COc1cccc(NC(=O)C2C3C=CC4(O3)C2C(=O)N(CCCN2CCCC(C)C2)C4C(=O)NC2CCCCC2C)c1` (stereo not drawn): the Potency entry was “inactive” and the cell number change is -4.5%.

As for `CC1(C)C2CCC(C2)C1(C)NC(=O)CNC1CCCCC1` (stereo not drawn), the Potency entry was “inactive”.

For the compound `Cc1cccn2c(=O)c3cc(C(=O)NCCc4ccccc4)sc3nc12`, the Potency entry is “inactive” and the cell number change was -15.4%.

In the case of `CCC(C)NC(=O)CC(NS(=O)(=O)c1ccc(NC(C)=O)cc1)C(C)C` (stereo not drawn), the Potency entry was “inactive” and the cell number change was 10.4%.

For `Cc1csc(NC(=O)CCC(=O)N(CC(=O)NC2CCCC2)Cc2ccco2)n1`, the Potency entry is “inactive” and the cell number change turned out to be 5.63%.

On to `COc1ccc(/C=c2/sc3n(c2=O)C(c2ccccc2OC)C2=C(N=3)c3ccccc3CC2)cc1O` (stereo not drawn), for which the Potency entry is “inactive” and the cell number change was -22.9%.

In the case of `COc1ccc(S(=O)(=O)N(C)c2ccc(C(=O)N3CCCCC3)cc2)cc1`, the Potency result was “inactive”.

With `O=C(O)CSc1nnc(-c2ccc(Cl)cc2Cl)n1-c1ccccc1`, the Potency result was “inactive” and the cell number change is 9.07%.

`CC1Cc2ccccc2N1C(=O)CSc1nnc(Cn2nnc3ccccc32)n1C` (stereo not drawn): the Potency result was “inactive” and the cell number change came out at -16.3%.

Turning to `O=C(O)CC1C(=O)NCCN1CCCc1ccccc1` (stereo not drawn), the Potency result was “inactive”.

On to `CCOc1ccc(S(=O)(=O)N2CCN(C(=O)c3cc(C4CC4)nn3-c3ccccc3)CC2)cc1`, for which the Potency entry is “inactive” and the cell number change came to -18%.

`O=C(CSc1nnc(-c2ccccc2Cl)o1)N1CCCCC1`: the Potency result is “inactive”.

Consider `Cc1ccc(CNC(=O)C2CCCN(S(=O)(=O)c3cnc[nH]3)C2)cc1` (stereo not drawn), for which the Potency result is “inactive” and the cell number change is -11.5%.

As to `O=P(c1ccccc1)(c1ccccc1)C(O)c1ccncc1` (stereo not drawn), the Potency result was “inactive” and the cell number change was 15.4%.

For `Cc1csc(Sc2ccc([N+](=O)[O-])cc2C(=O)OCC(=O)NC(=O)NC(C)(C)C)n1`, the Potency entry is “inactive”.

As to `CCCCN1C(=O)/C(=C2\SC(N3CCOCC3)=NC2=O)c2ccccc21`, the Potency was 8.2 µM (active) and the cell number change is -1.69%.

Turning to `CSCC[C@H](NC(=O)Nc1cccc(C(F)(F)F)c1)C(=O)O`, the Potency is 14.6 µM (active) and the cell number change is -1.65%.

Turning to `CC(=O)c1cccc(NC(=O)c2ccc(OC3CSC3)cc2)c1`, the Potency result was “inactive” and the cell number change was 14.6%.

Turning to `O=C(NCc1ccccc1F)c1cccc(S(=O)(=O)N2CCCCCC2)c1`, the Potency result is “inactive” and the cell number change came out at 6.02%.

As to `O=C(c1cc(-c2ccc(Cl)cc2)on1)N1CCN(c2ccc(F)cc2)CC1`, the Potency is 20.6 µM (active) and the cell number change came to 8.11%.

As for `CC(C)CC(NC(=O)C1CCC(=O)N1C(=O)OCc1ccccc1)C(=O)NC(Cc1ccccc1)C(N)=O` (stereo not drawn), the Potency entry was “inactive” and the cell number change is 10.8%.

`Cc1ccc(/C=N/NC(=O)c2ccc(C(=O)N/N=C/c3ccc(C)s3)o2)s1`: the Potency result is “inactive” and the cell number change is 10.7%.

As to `CC(C)(C)NC(=O)NC(=O)COC(=O)Cn1cnc2ccccc2c1=O`, the Potency result is “inactive” and the cell number change is -17.2%.

`O=C(NC(N1CCOCC1)C(Cl)(Cl)Cl)c1cc([N+](=O)[O-])cc([N+](=O)[O-])c1` (stereo not drawn): the Potency entry is “inactive”.

`COc1ccc(NC(=O)c2cccc(N3C(=O)C4C5C=CC(C5)C4C3=O)c2)c(OC)c1` (stereo not drawn): the Potency entry was “inactive” and the cell number change is -15.9%.

In the case of `O=C(Cn1cccc1C(=O)c1ccccc1)NCCc1ccccc1`, the Potency entry is “inactive”.

Turning to `Cc1ccc(NC(=O)Nc2nc3ccc(S(C)(=O)=O)cc3s2)cc1`, the Potency entry is “inactive” and the cell number change was determined as 0.9%.

Turning to `O=S(=O)(Nc1ccc(-c2nc3ccccc3o2)cc1)c1ccccc1`, the Potency result is “inactive” and the cell number change is -16.6%.

As to `COc1cc(NC(=O)c2ccccc2)c(OC)cc1NC(C)=O`, the Potency result was “inactive” and the cell number change turned out to be -0.51%.

For the compound `CS(=O)(=O)NCc1ccc(C(=O)NC2CCCCC2)cc1`, the Potency entry was “inactive”.

As to `O=C(Nc1ccccc1F)Nc1ccc([N+](=O)[O-])cc1Cl`, the Potency entry is “inactive” and the cell number change was 6.06%.

In the case of `COc1cc(/C=C/C(=O)NC(C)C2CC3CCC2C3)cc(OC)c1OC` (stereo not drawn), the Potency is 2.91 µM (active) and the cell number change is 13.5%.

Take `O=C(N/N=C/c1ccc(-c2cccc(C(F)(F)F)c2)o1)c1cccc(F)c1`: the Potency result was “inactive”.

As for `COCCCn1c(C(=O)N2CC(C)OC(C)C2)cc2c(=O)n3cccc(C)c3nc21` (stereo not drawn), the Potency result was “inactive” and the cell number change is 0.298%.

The values above are taken from PubChem BioAssay AID2685 (National Center for Advancing Translational Sciences (NCATS), 2010).
